The text below walks through data of PubChem BioAssay AID720593 (Broad Institute, 2013).

Each structure is given as a SMILES string. Potency and affinity values are given separately. Activity calls are given as the source filed them.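 How the source made its calls: active means falling viability curve whose half-maximal potency lies within twice the top valid tested dose; inconclusive means flat curve with moderate signal loss, or unreliable curve fit; inactive means the rest.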

The nature of this experiment: HeLa cell cytotoxicity, dose response, cytotoxicity control, CellTiter-Glo luminescence, dry powder, set 2 (AID 720593). The settings on record: HeLa viability, ATP luminescence (CellTiter-Glo), 72 h; series mostly up to 26 µM.
With `CC1CCN(S(=O)(=O)c2ccc(C(=O)Nc3nnc(-c4ccccn4)o3)cc2)CC1`, the outcome was inactive.

For `Cc1c(C(=O)N(C)C)sc2nc(-c3ccccn3)[nH]c(=O)c12`, the call was inactive.

Take `CC1CC(C)CN(S(=O)(=O)c2ccc(C(=O)Nc3nnc(C4=COCCO4)o3)cc2)C1` (configuration not stated): the compound was called inactive.

Regarding `CC1CCN(S(=O)(=O)c2ccc(C(=O)Nc3nnc(C4CC4)o3)cc2)CC1`, the outcome was inactive.

Take `Cc1ccc(S(=O)(=O)CCc2nnc(NC(=O)c3ccccc3)s2)cc1`: the compound was classed as inactive.

For the compound `CC1CCN(S(=O)(=O)c2ccc(C(=O)Nc3nnc(-c4ccno4)o3)cc2)CC1`, the result was inactive.

In the case of `CC1CCN(S(=O)(=O)c2ccc(C(=O)Nc3nnc(-c4ccccc4)o3)cc2)CC1`, the compound was called inactive.

In the case of `CC1CCN(S(=O)(=O)c2ccc(C(=O)Nc3nnc(-c4cccs4)o3)cc2)CC1`, the call was inactive.

On to `O=C(CSc1ccc(-c2ccccn2)nn1)N1CCCC1`, for which the call was inactive.

With `COC(=O)Cc1cc(=O)n(-c2nc3ccccc3[nH]2)[nH]1`, the compound was called inactive.

With `O=C(Nc1nnc(C2=COCCO2)o1)c1ccc(S(=O)(=O)N2CCCCC2)cc1`, the compound was called inactive.

Turning to `COC(=O)c1ccc(NC(=O)CSc2ccc(-c3ccccn3)nn2)cc1`, the call was inactive.

Regarding `CC1CCCN(S(=O)(=O)c2ccc(C(=O)Nc3nnc(C4=COCCO4)o3)cc2)C1` (configuration not stated), the result was inactive.

Consider `O=C(CSc1ccc(-c2ccccn2)nn1)Nc1nccs1`, for which the call was inactive.

As for `CC(C)Cc1nnc(NC(=O)c2cccc(S(=O)(=O)N3CCOCC3)c2)s1`, the compound was classed as inactive.

Consider `O=C(Nc1nc(-c2ccncc2)cs1)c1ccco1`, for which the compound was called inactive.

Regarding `O=C(CSc1ccc(-c2ccccn2)nn1)NC1CCCCC1`, the call was inactive.
